Reference: PubChem BioAssay (EPA / NIEHS)
Where “and” joins values, the source holds several entries; their conditions need not be identical. Equal values may be shown once. Results filed as inconclusive are left out. Some structures have more than one record in an assay (separate samples or runs), and their calls can disagree. Calls of active or inactive are those of the source. Rule for the calls, unless noted: active = hit-call score of the fitted dose curve at least 0.9, where 1 is the maximum; inconclusive = response in the unintended direction; inactive = score below 0.9.

Tests used:
[1] = biological target: Agonist Androgen Response Element (ARE), AR (gene 367) (UniProt P10275); assay: OT_AR_ARELUC_AG_1440: Odyssey Thera (OT) 24-hour CHO-K1 Luciferase Assay for Agonist Androgen Response Element (ARE) (AID 2283379)
Agonist Androgen Response Element (ARE), AR (gene 367), sequence (P10275 whole entry, looked up): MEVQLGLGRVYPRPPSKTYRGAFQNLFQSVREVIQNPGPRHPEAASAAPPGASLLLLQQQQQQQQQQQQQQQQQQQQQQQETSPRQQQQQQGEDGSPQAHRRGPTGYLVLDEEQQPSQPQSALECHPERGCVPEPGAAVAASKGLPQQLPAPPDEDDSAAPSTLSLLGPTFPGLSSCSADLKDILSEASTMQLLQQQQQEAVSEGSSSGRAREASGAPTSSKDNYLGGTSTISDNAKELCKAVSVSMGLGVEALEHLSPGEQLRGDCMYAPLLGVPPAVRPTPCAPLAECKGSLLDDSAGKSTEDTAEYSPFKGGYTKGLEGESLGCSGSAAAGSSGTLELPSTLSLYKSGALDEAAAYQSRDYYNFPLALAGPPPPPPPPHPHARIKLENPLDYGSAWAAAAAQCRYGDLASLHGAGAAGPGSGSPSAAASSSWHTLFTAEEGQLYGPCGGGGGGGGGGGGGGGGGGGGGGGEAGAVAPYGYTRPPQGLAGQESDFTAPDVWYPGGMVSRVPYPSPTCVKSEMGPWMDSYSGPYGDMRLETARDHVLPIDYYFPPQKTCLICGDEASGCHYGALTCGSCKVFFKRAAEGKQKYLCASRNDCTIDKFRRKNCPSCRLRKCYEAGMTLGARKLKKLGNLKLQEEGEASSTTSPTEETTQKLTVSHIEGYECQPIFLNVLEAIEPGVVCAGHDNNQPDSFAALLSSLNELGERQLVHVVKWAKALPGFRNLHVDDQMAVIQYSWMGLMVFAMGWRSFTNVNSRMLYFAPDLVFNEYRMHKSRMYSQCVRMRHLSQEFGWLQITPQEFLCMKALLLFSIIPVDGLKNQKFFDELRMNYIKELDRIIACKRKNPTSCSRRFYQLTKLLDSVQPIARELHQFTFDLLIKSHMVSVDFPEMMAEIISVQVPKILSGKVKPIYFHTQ
Summary of the method: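 Gain-of-signal reporter endpoint: cells (CHO-K1, hamster) are treated 24 h, luciferin/ATP reagent added, and luminescence compared with DMSO baseline.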

[2] = biological target: Retinoic acid receptor RXR-alpha (Homo sapiens) (UniProt P19793); assay: OT_NURR1_NURR1RXRa_0480: Odyssey Thera (OT) 8-hour HEK293T Protein Complementation Assay for Nurr1/retinoid X receptor (RXR) (AID 2283385)
Retinoic acid receptor RXR-alpha (Homo sapiens), sequence (P19793 whole entry, looked up, the tested form may be a part): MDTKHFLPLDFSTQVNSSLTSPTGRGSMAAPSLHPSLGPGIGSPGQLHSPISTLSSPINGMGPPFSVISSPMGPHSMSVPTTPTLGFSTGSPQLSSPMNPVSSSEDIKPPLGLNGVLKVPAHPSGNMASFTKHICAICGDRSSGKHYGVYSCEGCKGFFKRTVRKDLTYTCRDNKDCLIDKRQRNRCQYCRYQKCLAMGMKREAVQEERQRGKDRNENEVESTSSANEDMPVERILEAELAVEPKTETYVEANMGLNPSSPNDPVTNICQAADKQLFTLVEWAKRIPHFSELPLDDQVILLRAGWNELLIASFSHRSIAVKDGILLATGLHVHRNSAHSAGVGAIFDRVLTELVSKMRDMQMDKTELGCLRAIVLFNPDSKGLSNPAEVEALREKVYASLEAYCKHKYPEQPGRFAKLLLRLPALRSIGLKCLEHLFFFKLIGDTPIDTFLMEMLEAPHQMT
Summary of the method: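 Read-out: fluorescence from protein-fragment complementation between Nurr1 and RXRα in human HEK293T cells, 8 h after dosing. DMSO served as negative control; increased signal counted as activity.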

[3] = biological target: Norway rat Vesicular Monoamine Transporter (VMAT2), neurotransmitter transporter, Slc18a2 (gene 25549) (UniProt Q01827); assay: NVS_TR_rVMAT2: NovaScreen (NVS) Transporter Assay for Norway rat Vesicular Monoamine Transporter (VMAT2), neurotransmitter transporter (AID 2283376);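 note: actives lower the bound radioligand signal below the DMSO level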
Norway rat Vesicular Monoamine Transporter (VMAT2), neurotransmitter transporter, Slc18a2 (gene 25549), sequence (Q01827 whole entry, looked up): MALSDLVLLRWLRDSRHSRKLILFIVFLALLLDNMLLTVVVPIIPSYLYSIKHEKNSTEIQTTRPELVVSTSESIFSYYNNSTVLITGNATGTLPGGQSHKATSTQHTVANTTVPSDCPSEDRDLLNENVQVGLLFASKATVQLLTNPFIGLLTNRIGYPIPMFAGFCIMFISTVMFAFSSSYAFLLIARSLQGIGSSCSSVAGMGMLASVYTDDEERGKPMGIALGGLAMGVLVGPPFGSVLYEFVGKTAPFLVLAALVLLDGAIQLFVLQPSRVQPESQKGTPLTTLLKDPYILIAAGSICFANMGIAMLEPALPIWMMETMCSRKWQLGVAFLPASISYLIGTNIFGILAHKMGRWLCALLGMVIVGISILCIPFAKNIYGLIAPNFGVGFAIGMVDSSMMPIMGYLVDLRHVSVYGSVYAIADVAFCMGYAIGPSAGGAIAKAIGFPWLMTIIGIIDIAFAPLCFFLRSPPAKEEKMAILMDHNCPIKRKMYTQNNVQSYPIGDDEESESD
Summary of the method: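 Filter-based scintillation counting of radioligand bound to rat forebrain-derived VMAT2 protein, cell-free, 1 h post-dose. Signal loss relative to DMSO control scored; single-concentration duplicate screen (25 uM) followed by concentration-response testing of actives.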

[4] = biological target: human Norepinephrine Transporter (NET), SLC6A2 (gene 6530) (UniProt P23975); assay: NVS_TR_hNET: NovaScreen (NVS) Transporter Assay for human Norepinephrine Transporter (NET) (AID 2283377);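 note: cell-free membrane protein extracted from CHO cells expressing human NET; displacement of radioligand from human NET seen as loss of scintillation signal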
human Norepinephrine Transporter (NET), SLC6A2 (gene 6530), sequence (P23975 whole entry, looked up): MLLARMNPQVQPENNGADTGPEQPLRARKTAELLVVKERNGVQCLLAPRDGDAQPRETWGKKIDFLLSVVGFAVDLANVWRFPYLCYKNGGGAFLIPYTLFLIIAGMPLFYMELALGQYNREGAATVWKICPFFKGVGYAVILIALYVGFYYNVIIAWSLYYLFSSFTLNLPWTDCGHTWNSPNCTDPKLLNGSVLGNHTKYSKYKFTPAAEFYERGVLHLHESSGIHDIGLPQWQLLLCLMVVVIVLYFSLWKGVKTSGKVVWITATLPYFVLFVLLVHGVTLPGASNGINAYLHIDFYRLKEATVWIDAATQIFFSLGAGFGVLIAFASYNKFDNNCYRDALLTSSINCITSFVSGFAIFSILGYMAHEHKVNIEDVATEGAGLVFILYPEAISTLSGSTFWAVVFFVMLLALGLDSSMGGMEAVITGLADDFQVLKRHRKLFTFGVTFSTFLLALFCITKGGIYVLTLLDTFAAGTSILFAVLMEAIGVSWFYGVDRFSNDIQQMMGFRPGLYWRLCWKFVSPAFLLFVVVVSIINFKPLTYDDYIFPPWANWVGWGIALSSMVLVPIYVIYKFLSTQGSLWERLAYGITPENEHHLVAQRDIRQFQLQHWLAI
Summary of the method: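 CHO cell extracts expressing the transporter; tritiated or iodinated tracer displaced competitively; filtration plus scintillation readout at 1 h. Single-point duplicates at 25 uM, concentration series for follow-up; activity = signal drop relative to DMSO.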

[5] = biological target: Estrogen receptor beta (Homo sapiens) (UniProt Q92731); assay: OT_ER_ERbERb_1440: Odyssey Thera (OT) 24-hour HEK293T Protein-Complementation Assay for Estrogen Receptor-beta/-beta Homodimer (AID 2283380);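 note: scored as signal increase over DMSO baseline for both agonists and antagonists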
Estrogen receptor beta (Homo sapiens), sequence (Q92731 whole entry, looked up, the tested form may be a part): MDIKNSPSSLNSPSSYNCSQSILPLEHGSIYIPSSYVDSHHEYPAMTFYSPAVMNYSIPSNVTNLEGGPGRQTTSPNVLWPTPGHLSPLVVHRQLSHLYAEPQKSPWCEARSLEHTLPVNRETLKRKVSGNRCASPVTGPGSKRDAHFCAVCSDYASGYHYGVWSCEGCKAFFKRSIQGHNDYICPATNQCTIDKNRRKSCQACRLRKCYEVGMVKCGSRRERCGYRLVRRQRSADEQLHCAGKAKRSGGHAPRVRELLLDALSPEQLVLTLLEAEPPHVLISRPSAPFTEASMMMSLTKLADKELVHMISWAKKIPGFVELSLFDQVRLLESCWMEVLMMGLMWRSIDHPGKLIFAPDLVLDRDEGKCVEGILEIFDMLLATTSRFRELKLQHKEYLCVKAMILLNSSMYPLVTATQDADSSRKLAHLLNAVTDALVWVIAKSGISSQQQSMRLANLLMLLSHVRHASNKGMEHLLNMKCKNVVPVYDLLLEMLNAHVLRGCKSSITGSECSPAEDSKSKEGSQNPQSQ
Summary of the method: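 HEK293T cells stably expressing ER beta LBD (aa 310-547) homodimer fragment-complementation reporter, dosed 24 h. Cells formaldehyde-fixed, Draq5-stained; gain in nuclear (agonist) or nuclear plus cytoplasmic (antagonist) fluorescence versus DMSO read by laser scanning cytometry.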

[6] = biological target: Estrogen receptor (Homo sapiens) (UniProt P03372); assay: OT_ERa_GFPERaERE_0480: Odyssey Thera (OT) 8-hour HeLa Transcription Induction Assay for Estrogen Receptor (AID 2283381; active = hit-call score of the fitted dose curve at least 0.9, where 1 is the maximum; inactive = score below 0.9)
Estrogen receptor (Homo sapiens), sequence (P03372 whole entry, looked up): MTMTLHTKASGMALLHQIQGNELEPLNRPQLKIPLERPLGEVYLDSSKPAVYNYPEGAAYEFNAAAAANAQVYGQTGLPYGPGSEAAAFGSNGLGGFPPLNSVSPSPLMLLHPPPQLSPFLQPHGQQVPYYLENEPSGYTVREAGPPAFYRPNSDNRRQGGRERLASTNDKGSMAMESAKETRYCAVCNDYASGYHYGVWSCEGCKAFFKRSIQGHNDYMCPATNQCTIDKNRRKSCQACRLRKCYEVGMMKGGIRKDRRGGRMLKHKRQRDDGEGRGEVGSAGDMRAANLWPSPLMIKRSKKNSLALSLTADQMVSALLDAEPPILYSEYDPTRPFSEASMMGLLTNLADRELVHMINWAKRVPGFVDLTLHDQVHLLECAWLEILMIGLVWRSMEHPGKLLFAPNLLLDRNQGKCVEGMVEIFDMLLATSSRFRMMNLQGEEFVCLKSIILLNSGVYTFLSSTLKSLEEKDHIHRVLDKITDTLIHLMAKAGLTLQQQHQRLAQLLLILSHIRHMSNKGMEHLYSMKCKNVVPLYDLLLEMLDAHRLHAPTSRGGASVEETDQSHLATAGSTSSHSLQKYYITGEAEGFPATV
Summary of the method: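 GFP-ERE reporter, HeLa, 8 h exposure. Readout: fluorescence microscopy, high-content image analysis. Fit direction positive vs DMSO negative control.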

[7] = biological target: Estrogen receptor (Homo sapiens) (UniProt P03372); assay: OT_ERa_GFPERaERE_0120: Odyssey Thera (OT) 2-hour HeLa Transcription Induction Assay for Estrogen Receptor (AID 2283382)
Summary of the method: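 Fluorescence microscopy read-out: inducible fluorescent protein reporter in HeLa cells, imaged 2 h post-dose. Signal increase over DMSO negative control fitted as single primary endpoint via high content image analysis.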

[8] = biological target: Bile acid receptor (Homo sapiens) (UniProt Q96RI1); assay: OT_FXR_FXRSRC1_0480: Odyssey Thera (OT) 8-hour HEK293T Protein-Complementation Assay for Farnesoid X receptor/SRC-1 Co-activator (AID 2283383)
Bile acid receptor (Homo sapiens), sequence (Q96RI1 whole entry, looked up, the tested form may be a part): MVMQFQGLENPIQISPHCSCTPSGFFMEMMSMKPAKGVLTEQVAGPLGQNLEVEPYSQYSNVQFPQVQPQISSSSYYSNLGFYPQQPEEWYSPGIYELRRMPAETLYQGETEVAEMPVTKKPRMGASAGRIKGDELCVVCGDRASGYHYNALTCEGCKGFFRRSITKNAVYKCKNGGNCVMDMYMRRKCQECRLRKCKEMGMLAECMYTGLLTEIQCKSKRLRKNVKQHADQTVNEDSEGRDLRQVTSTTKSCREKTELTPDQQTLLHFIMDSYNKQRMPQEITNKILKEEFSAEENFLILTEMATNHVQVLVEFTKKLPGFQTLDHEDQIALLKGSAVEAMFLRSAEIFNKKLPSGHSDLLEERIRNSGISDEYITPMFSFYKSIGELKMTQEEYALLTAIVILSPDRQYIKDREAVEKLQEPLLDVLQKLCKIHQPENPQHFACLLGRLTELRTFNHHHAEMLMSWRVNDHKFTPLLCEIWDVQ
Summary of the method: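 Fluorescence intensity read-out, 8 h post-dose, HEK293T protein-fragment complementation; FXR bait and SRC-1 prey each linked to reporter fragments. Activity scored as signal increase over DMSO negative control.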

[9] = biological target: Bile acid receptor (Homo sapiens) (UniProt Q96RI1); assay: OT_FXR_FXRSRC1_1440: Odyssey Thera (OT) 24-hour HEK293T Protein-Complementation Assay for Farnesoid X receptor/SRC-1 Co-activator (AID 2283384)
Summary of the method: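 Fluorescence readout, 24 h post-dose, HEK293T; FXR and SRC-1 fused to complementary reporter fragments, association reconstitutes signal. Positive-direction fit vs DMSO baseline.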

CCCOc1nn(C(=O)NS(=O)(=O)c2ccccc2C(=O)OC)c(=O)n1C
outcome [1]: inactive | outcome [2]: inactive

Cc1cc(C2CC2)nc(Nc2ccccc2)n1
outcome [3]: inactive | AC50 [4]: 3.82 µM (active) | AC50 [5]: 50 µM (active) | outcome [6]: inactive | outcome [7]: inactive | AC50 [8]: 20.4 µM (active) | outcome [9]: inactive | outcome [2]: inactive

CC1=NNC(=O)N(/N=C/c2cccnc2)C1
outcome [5]: inactive

CCOP(=S)(OCC)Oc1ccc2c(C)c(Cl)c(=O)oc2c1
outcome [5]: inactive

O=C(O)c1cc(Oc2ccc(C(F)(F)F)cc2Cl)ccc1[N+](=O)[O-]
outcome [5]: inactive

CCOC(=O)COc1cc(-c2nn(C)c(OC(F)F)c2Cl)c(F)cc1Cl
outcome [1]: inactive | outcome [2]: inactive

Cc1nn(-c2cc(NS(C)(=O)=O)c(Cl)cc2Cl)c(=O)n1C(F)F
outcome [1]: inactive | outcome [5]: inactive

CCC(CC)Nc1c([N+](=O)[O-])cc(C)c(C)c1[N+](=O)[O-]
AC50 [5]: 13.5 µM (active) | AC50 [8]: 43.3 µM (active) | AC50 [9]: 71.7 µM (active) | outcome [2]: inactive

CON=C(C(=O)OC)c1ccccc1CON=C(C)c1cccc(C(F)(F)F)c1
AC50 [2]: 17.4 µM (active) | outcome [2]: inactive

CC(C1CC1)C(O)(Cn1cncn1)c1ccc(Cl)cc1 (stereo not drawn)
AC50 [5]: 31.1 µM (active) | outcome [2]: inactive

CCc1cccc(C)c1N(C(=O)CCl)C(C)COC (stereo not drawn)
outcome [5]: inactive | outcome [2]: inactive

COP(=O)(OC)C(O)C(Cl)(Cl)Cl (stereo not drawn)
outcome [8]: inactive | AC50 [9]: 25.1 µM (active) | outcome [2]: inactive

COc1cccc(C(=O)NN(C(=O)c2cc(C)cc(C)c2)C(C)(C)C)c1C
outcome [5]: inactive | AC50 [8]: 14.7 µM (active) | AC50 [9]: 27 µM (active) | outcome [2]: inactive

C#CC(C)(C)NC(=O)c1cc(Cl)cc(Cl)c1
outcome [2]: inactive

CNc1cnn(-c2cccc(C(F)(F)F)c2)c(=O)c1Cl
outcome [5]: inactive | outcome [8]: inactive | outcome [9]: inactive | outcome [2]: inactive

CCC(=NOC/C=C/Cl)C1=C(O)CC(C2CCOCC2)CC1=O (stereo not drawn)
outcome [5]: inactive | outcome [2]: inactive

CC(COc1ccc(Oc2ccccc2)cc1)Oc1ccccn1 (stereo not drawn)
outcome [5]: inactive | AC50 [8]: 43 µM (active) | AC50 [9]: 7.29 µM (active) | AC50 [2]: 63.2 µM (active) | outcome [2]: inactive

CCOP(=O)(SC(C)CC)N1CCSC1=O (stereo not drawn)
outcome [2]: inactive

O=[N+]([O-])c1cc(C(F)(F)F)c(Cl)c([N+](=O)[O-])c1Nc1ncc(C(F)(F)F)cc1Cl
AC50 [6]: 17.9 µM (active) | AC50 [7]: 77.7 µM (active)

CCNc1nc(Cl)nc(NC(C)(C)C#N)n1
outcome [5]: inactive | outcome [2]: inactive

S=C1NCCN1
outcome [2]: inactive

CCCSP(=O)(OCC)Oc1ccc(Br)cc1Cl (stereo not drawn)
outcome [5]: inactive | AC50 [8]: 25 µM (active) | outcome [9]: inactive | AC50 [2]: 44 µM (active) | outcome [2]: inactive

CSC1=N[C@@](C)(c2ccccc2)C(=O)N1Nc1ccccc1
outcome [5]: inactive | AC50 [8]: 44.8 µM (active) | AC50 [9]: 50 µM (active) | outcome [2]: inactive

CCOP(=S)(Oc1cnc(C(C)(C)C)nc1)OC(C)C (stereo not drawn)
AC50 [2]: 73.2 µM (active) | outcome [2]: inactive

CNC(=O)ON=C(C)SC
outcome [5]: inactive | outcome [2]: inactive

CCCCN(CC)c1c([N+](=O)[O-])cc(C(F)(F)F)cc1[N+](=O)[O-]
outcome [5]: inactive | outcome [2]: inactive

COP(=O)(NC(C)=O)SC (stereo not drawn)
outcome [5]: inactive | outcome [2]: inactive

CCOP(=S)(OCC)SCCSCC
outcome [5]: inactive | outcome [2]: inactive

CCOC(=O)CC(SP(=O)(OC)OC)C(=O)OCC (stereo not drawn)
outcome [5]: inactive | outcome [8]: inactive | outcome [9]: inactive | outcome [2]: inactive

COc1cc(OC)nc(Sc2cccc(Cl)c2C(=O)O)n1
outcome [2]: inactive

C=C(C)[C@H]1Cc2c(ccc3c2O[C@@H]2COc4cc(OC)c(OC)cc4[C@@H]2C3=O)O1
AC50 [8]: 12.7 µM (active) | AC50 [9]: 9.92 µM (active) | AC50 [2]: 16 µM (active) and 12.6 µM (active)

CNC(=O)Oc1cccc2c1OC(C)(C)O2
outcome [6]: inactive | outcome [7]: inactive | outcome [9]: inactive | outcome [2]: inactive

CCCCSP(=O)(SCCCC)SCCCC
outcome [5]: inactive | AC50 [8]: 36.9 µM (active) | outcome [9]: inactive | AC50 [2]: 68.9 µM (active) | outcome [2]: inactive

CN(C)[C@@H]1C(=O)C(C(N)=O)=C(O)[C@@]2(O)C(=O)C3=C(O)c4c(O)cccc4[C@@](C)(O)[C@H]3[C@H](O)[C@@H]12
AC50 [2]: 50 µM (active) | outcome [2]: inactive

C#CCC1=C(C)C(OC(=O)C2C(C=C(C)C)C2(C)C)CC1=O (stereo not drawn)
outcome [5]: inactive | AC50 [8]: 33 µM (active) | AC50 [9]: 49.8 µM (active) | AC50 [2]: 66.7 µM (active) | outcome [2]: inactive

CN(C)NC(=O)CCC(=O)O
AC50 [5]: 16.8 µM (active) | outcome [2]: inactive

CC(=NC#N)N(C)Cc1ccc(Cl)nc1
outcome [5]: inactive | outcome [2]: inactive

CN1COCN(Cc2cnc(Cl)s2)C1=N[N+](=O)[O-]
outcome [9]: inactive | outcome [2]: inactive

CC1(C(=O)Nc2ccc(O)c(Cl)c2Cl)CCCCC1
AC50 [5]: 20.6 µM (active) | outcome [8]: inactive | outcome [9]: inactive | outcome [2]: inactive

Nc1nc(N)nc(NC2CC2)n1
outcome [5]: inactive | outcome [9]: inactive | outcome [2]: inactive

CN(C)C(=O)Nc1cccc(C(F)(F)F)c1
outcome [5]: inactive | outcome [2]: inactive

CCOP(=S)(OCC)OC(Cl)C(Cl)(Cl)Cl (stereo not drawn)
outcome [5]: inactive | AC50 [2]: 80.9 µM (active) | outcome [2]: inactive
